# Screens deposited in PubChem by several laboratories.
# tim10-1 inh – inhibits growth of tim10-1 mutant yeast. S. cerevisiae tim10-1 ts strain growth, BacTiter-Glo, 24 h. inhibition, % at 20 µM. AID 463190. 330,000 tested, 2.2% active;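 active = inhibition of at least 40%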;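 also: mutant grown at 25 °C; 0% = DMSO wells with yeast and 100% = wells holding no yeast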
# TIM10 inh – growth inhibitors of TIM10 yeast strain | 330,000 tested, 1.4% active | AID 463195 | S. cerevisiae TIM10 strain growth, BacTiter-Glo luminescence, 24 h | inhibition, % at 10 µM;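 active = inhibition of 40% or more at the single tested concentration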;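 also: wild-type TIM10 isogenic control strain grown at permissive 25 °C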
# PfHsp90 yeast 2 – inhibits growth of yeast expressing Plasmodium falciparum Hsp90 | S. cerevisiae expressing PfHsp90, BacTiter-Glo ATP, 48 h; yeast lacking PDR1 and PDR3 efflux regulators | inhibition, % at 9.4 µM | 310,000 tested, 0.32% active;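 active = every replicate shows inhibition above about 80%, whatever the replicate mean, limit read from the data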;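 also: 0% = DMSO neutral controls and 100% = 20 µM radicicol positive controls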
# tim23-1 inh – inhibits growth of tim23-1 mutant yeast; S. cerevisiae tim23-1 growth, BacTiter-Glo luminescence, 24 h; inhibition, % at 20 µM; 330,000 tested, 1.3% active; AID 463212;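 active = growth inhibition of the mutant yeast at or above 50%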;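 also: temperature-sensitive mutant grown at 25 °C; plate controls were DMSO-treated mutant yeast for no effect and medium wells lacking yeast for full effect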
# SKKanGAS inh – SKKanGAS growth inhibition; S. pyogenes SKKanGAS, kanamycin growth, BacTiter-Glo, 6 h; inhibition, % at 7.5 µM; 300,000 tested, 1.3% active; AID 1662;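 active = mean replicate score, as percent of positive control median, at least 50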;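 also: strain carries kanamycin resistance gene driven by streptokinase promoter and grows in 40 µg/ml kanamycin; loss of luminescence reflects streptokinase promoter inhibition or plain growth inhibition; 0% = median of DMSO wells and 100% = positive control at its reference dose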
# NALP3 yeast inh – blocks the NALP3 inflammasome reconstituted in yeast; Yeast reconstituted NLRP3/ASC/caspase-1, beta-gal luminescence, 24 h; 330,000 tested, 0.39% active; inhibition, % at 10 µM;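 active = inhibition of 50% or more; inactive = inhibition below 50%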;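 also: plate controls were induced DMSO wells for no effect and uninduced yeast grown without galactose for full effect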
# tim23-1 conf – confirmation of tim23-1 mutant yeast growth inhibitors | shares compounds with tim23-1 inh | S. cerevisiae tim23-1 growth, BacTiter-Glo luminescence, 24 h | inhibition, % at 20 µM | 4,400 tested, 83% active | AID 463218;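 active = inhibition above about 39% in either of two replicate wells at 20 µM, limit read from the data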;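 also: temperature-sensitive tim23-1 mutant grown at 25 °C; 0% = DMSO wells with yeast and 100% = medium wells without yeast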
# The depositor's hits bear a star; nt = no result given; ! = not confirmed by another sample. An excerpt weighted towards active compounds, which were near 4.5% of everything screened.
SMILES,tim10-1 inh,TIM10 inh,PfHsp90 yeast 2,tim23-1 inh,SKKanGAS inh,NALP3 yeast inh,tim23-1 conf
COc1ccc(/[N+]([O-])=C/c2ccco2)cc1,-10.4,-8.4,5.5,-8.1,nt,13.9,nt
Cc1nc(SCc2nc3ccc(Cl)cc3[nH]2)c2oc3ccccc3c2n1,21.0,-1.0,3.9,45.4,nt,35.0,nt
COc1ccc(/C=N/Nc2nc(Nc3ccccc3)nc(N3CCCC3)n2)cc1[N+](=O)[O-],-7.7,8.3,13.1,-0.2,25.9,28.3,nt
Cc1ccc(CNCCCSc2ncccn2)cc1,-30.4,-29.0,13.7,-68.5,-0.5,19.3,nt
CC1=NN(c2ccccc2)C(=O)/C1=C\c1c(C)[nH]n(-c2ccccc2)c1=O,11.9,10.6,-14.3,6.6,12.3,22.0,nt
COc1ccc(CN2CCNC(=O)C2CC(=O)N2CCCN(C(C)=O)CC2)cc1OC (configuration not stated),-4.2,0.3,24.6,9.8,2.4,7.5,nt
CCOc1ccc(-n2ccnc(SCC(=O)Nc3ccc(CC)cc3)c2=O)cc1,16.4,7.2,-11.1,55.8*,1.2,32.6,52.8*
CCOC(=O)N1CCC(NC(=O)c2oc3c(C)c(C)ccc3c2C)CC1,36.9,29.7,-3.8,59.8*,3.2,19.7,58.1*
O=c1cc(O)c2sc3nc(-c4ccccc4)cc(C(F)(F)F)c3c2[nH]1,5.9,-14.9,-12.9,18.2,28.0,10.1,nt
CCC(=O)NC(c1cccs1)c1cc(Cl)c2cccnc2c1O (configuration not stated),28.2,35.4,101.5*,51.3*,66.0*,27.1,70.1*
CC1=NN(c2ccccc2)C(=O)/C1=C/c1c(O)n(-c2ccc(F)c(Cl)c2)[nH]c1=O,34.7,33.5,nt,58.3*,71.7*,-0.2,43.0*
C/C(=N/OC(=O)c1ccc(F)cc1)c1ccc(C)cc1,-0.3,4.0,8.5,-0.1,-7.5,20.8,nt
O=C(Nc1ccn(Cc2ccc(Cl)cc2)n1)c1ccc2c(c1)OCO2,8.1,34.5,-12.5,58.9*,-12.1,31.4,62.7*
Cc1cccc(C)c1Nc1c(-c2ccsc2)nc2ncccn12,10.4,25.8,-0.8,40.2,-0.4,11.5,nt
O=C1[C@H]2CCC=C[C@H]2[C@H](c2cccc(Br)c2)N1Cc1ccccc1,31.3,37.2,-49.3,58.3*,nt,nt,52.6*
Cc1ccc(S(=O)(=O)NCC(=O)OCCOc2cccc(Cl)c2)cc1,36.6,15.3,-17.9,51.0*,nt,2.2,43.9*
COc1ccc(F)c(CN2CCCC(CNS(=O)(=O)c3cccc4cccnc34)C2)c1 (configuration not stated),10.6,-0.6,-29.8,12.3,-5.0,3.0,nt
C[C@@H]1C(c2ccccc2)=NN(c2ccc(Br)cc2)[C@H]1C(=O)N1CCOC1=O,32.2,27.2,15.1,58.8*,nt,nt,45.3*
Cc1nnc(SCC(=O)N2CCCCC2)n1CC1CCCO1 (configuration not stated),2.7,-9.2,16.3,68.8*,9.4,4.0,13.8
COc1ccc(-n2nc(C(=O)NCC(=O)N(C)Cc3ccccc3)c3ccccc3c2=O)c(OC)c1,-5.3,-11.5,17.2,-1.6,-2.7,6.2,nt
C/C(=N\Nc1ccc(Cl)cc1)c1ccncc1,28.1,21.9,9.4,54.5*,-1.8,2.4,-15.2
CCCN1C(=O)C(=O)c2cc(Cl)ccc21,13.1,13.6,11.4,61.4*,nt,-1.1,39.9*
Nc1ccc(N=Nc2ccccc2)c2cccnc12,36.4,20.7,-41.7,58.6*,24.8,43.5,50.5*
CC(C)Oc1ccc(Cc2cnc(N)nc2N)cc1,10.0,12.0,-24.5,8.2,20.5,8.9,nt
Cc1cccc(N2C(=O)c3ccc(Br)cc3C2=O)n1,4.7,11.7,-13.7,55.5*,-2.8,28.6,44.6*
SMILES,tim10-1 inh,TIM10 inh,PfHsp90 yeast 2,tim23-1 inh,SKKanGAS inh,NALP3 yeast inh,tim23-1 conf
Cc1nc2c(n1C1CCCCC1)C(=O)c1ccccc1C2=O,33.7,24.8,-58.2,51.4*,5.9,-22.4,40.2*
CC/C(=C(\c1ccccc1)c1ccc(OCCN(C)C)cc1)c1ccccc1,32.5,28.6,-8.6,42.6,66.1*!,41.0,34.1
CCCNC(=O)C(Cc1ccccc1)NC(=O)c1cccc([N+](=O)[O-])c1 (configuration not stated),13.2,5.7,-8.7,11.1,nt,6.1,nt
O=c1[nH]c(C2CCCN(S(=O)(=O)c3ccc(F)cc3)C2)nc2c1nnn2Cc1ccc(F)cc1 (configuration not stated),-13.3,-24.6,-14.6,-13.6,10.4,4.4,nt
CCOc1ccc(NC(=S)N2CCC(c3ccc(C)cc3)C2)cc1 (configuration not stated),31.2,33.6,19.8,63.7*,8.0,30.3,41.1*
O=C(COC(=O)c1nc(Cl)c(Cl)c(Cl)c1Cl)NCc1ccccc1,36.2,30.5,nt,59.4*,nt,-15.1,58.5*
O=C(COc1ccccc1[N+](=O)[O-])Nc1cccc(C(=O)Nc2ccccc2C(=O)O)c1,-3.7,15.8,-11.6,6.7,38.8,5.0,nt
ClCc1nc2ccccc2n1Cc1ccccc1,33.6,19.4,0.7,29.7,21.6,9.1,nt
c1ccc(-c2csc(Nc3ccccn3)n2)cc1,9.6,1.1,-19.2,50.4*,1.6,28.8,29.3
CCCNC(=O)c1n[nH]c2c1CC(C(C)(C)CC)CC2 (configuration not stated),37.2,23.6,6.8,57.3*,nt,9.6,58.2*
COc1ccc(-c2nc3ccccn3c2CN2CCN(c3ccccc3F)CC2)cc1,32.8,28.2,9.2,54.8*,7.0,24.9,39.9*
CCN1C(=O)c2cccc3c(S(=O)(=O)N(C(=O)c4ccncc4)c4ccc(OC)cc4)ccc1c23,24.4,8.7,-64.5,51.9*,9.0,3.4,30.2
O=C1SC(c2ccccc2)=C/C1=C\N1CCCCC1,36.2,2.5,-55.1,62.8*,-2.9,32.4,38.8*
CCc1nc(SCC(=O)NCc2ccccc2)c2c(=O)n(C)c(=O)n(C)c2n1,0.4,-10.3,7.5,-0.1,-0.1,13.7,nt
NC(=O)C1CCN(CC(=O)Nc2ccc(S(=O)(=O)N3CCOCC3)cc2)CC1,-11.6,4.6,-17.7,-1.1,-2.2,11.5,nt
N#C/C(=C\C1CC=CCC1)c1nc2ccccc2[nH]1 (configuration not stated),8.0,-2.1,-0.1,14.1,1.1,15.9,nt
Cc1cccc(C2=NN(c3ccc(Br)cc3)[C@@H](C(=O)N3CCOC3=O)[C@@H]2C)c1,26.7,15.2,-11.5,51.4*,nt,nt,31.5
CSc1cccc(CN2CCC(n3nccc3NC(=O)C3CC3)CC2)c1,-10.8,-8.1,1.0,50.2*,1.7,6.2,15.1
O=C(C1CCN(C2CC(=O)N(c3ccc(Cl)cc3)C2=O)CC1)N1CCOCC1 (configuration not stated),39.4,11.9,10.2,19.7,-7.4,27.7,nt
C/C(=N\NC(=O)CSc1nc2ccccc2s1)c1cccnc1,-4.8,5.5,-19.3,3.6,-8.1,13.0,nt
CC(=O)c1cc(Cl)ccc1OC(=O)c1ccco1,0.9,1.5,7.2,5.3,4.6,1.2,nt
